# Only some compounds are listed: those with a hit (about 1.2% of all), similar ones and a draw of the others.
# Keap1 Nrf2 FP: inhibitors of human Keap1-Nrf2 protein-protein interaction; AID 504523; Q14145; inhibition, % at 9.4 µM; Keap1 Kelch-Nrf2 peptide fluorescence polarization, 1536-well; hit rate 0.15% among 340,000; in the data active = inhibition above about 12%; inconclusive = no clear call, values can overlap the other calls; inactive = below about 7.3%;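 also: human Keap1 Kelch domain with fluorescein labeled Nrf2 9mer peptide probe; 0% = neutral control wells and 100% = peptide positive control; higher means more block of Keap1 binding to Nrf2 peptide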
# BCLXL inh: Bcl-xL (human) inhibition. Q07817. GST-Bcl-xL / FITC-Bim BH3 peptide fluorescence polarization. inhibition, % at 10.9 µM. hit rate 0.7% among 320,000;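 active = inhibition above the mean of all tested compounds plus 3 SD, cutoff set per campaign, cut at about 30% in these data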;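 also: 0% = DMSO wells and 100% = unlabeled Bim-BH3 peptide competitor; inhibitors lower millipolarization by displacing the labeled peptide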
# Target sequence (Q07817 whole entry, looked up): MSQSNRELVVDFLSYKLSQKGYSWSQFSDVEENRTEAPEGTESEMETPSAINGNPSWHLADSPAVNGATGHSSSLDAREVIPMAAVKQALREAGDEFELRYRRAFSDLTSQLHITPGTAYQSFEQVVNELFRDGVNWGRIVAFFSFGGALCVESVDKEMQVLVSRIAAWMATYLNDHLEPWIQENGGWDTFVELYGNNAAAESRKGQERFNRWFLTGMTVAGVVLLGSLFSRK
# C-LANA FP: KSHV C-LANA DNA binding inhibition; MBP-C-LANA/FAM-LBS DNA binding, fluorescence polarization; inhibition, % at 9 µM; hit rate 0.078% among 340,000;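 active = highest replicate inhibition at or above 60% at 9 µM, even if other replicates fall short; inactive = all replicates below 60% inhibition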;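 also: 0% = neutral control wells and 100% = 4 µM acridine orange control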
# E coli Lon inh: inhibitors of E. coli Lon protease | purified E. coli Lon protease, fluorescence polarization | inhibition, % at 7.94 µM | hit rate 0.42% among 360,000; in the data active = inhibition above about 13%, passing the limit was not always enough;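 also: 0% = enzyme with probe and DMSO and 100% = no enzyme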
# GLD-1 RNA inh: GLD-1-TGE RNA interaction inhibition (C. elegans); Q17339; purified GLD-1 + fluorescein TGE RNA, fluorescence polarization; inhibition, % at 5.96 µM; hit rate 0.44% among 320,000; AID 2280;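 active = percent inhibition above a per-plate cutoff, the plate mean of test compounds plus 3 SD, cut at about 30% in these data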;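 also: 0% = DMSO wells with GLD-1 and probe and 100% = wells lacking GLD-1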
# MEX-5 binding: C. elegans MEX-5 TCR-2 RNA binding activity; Q9XUB2; AID 1832; hit rate 0.38% among 300,000; activity score (negative = inhibition of binding), % at 10 µM; MEX-5/FITC-TCR2 RNA binding, fluorescence polarization; hits give low values;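 active = inhibition past about -25% in most replicates, and total fluorescence under double the plate's negative control median, limit read from the data; inconclusive = replicates evenly split on the limit, or fluorescence at least double controls; inactive = too little inhibition in most replicates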;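 also: 0% = DMSO and -100% = 5 µM competing unlabeled TCR2 RNA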
# Target sequence (Q9XUB2 whole entry, looked up): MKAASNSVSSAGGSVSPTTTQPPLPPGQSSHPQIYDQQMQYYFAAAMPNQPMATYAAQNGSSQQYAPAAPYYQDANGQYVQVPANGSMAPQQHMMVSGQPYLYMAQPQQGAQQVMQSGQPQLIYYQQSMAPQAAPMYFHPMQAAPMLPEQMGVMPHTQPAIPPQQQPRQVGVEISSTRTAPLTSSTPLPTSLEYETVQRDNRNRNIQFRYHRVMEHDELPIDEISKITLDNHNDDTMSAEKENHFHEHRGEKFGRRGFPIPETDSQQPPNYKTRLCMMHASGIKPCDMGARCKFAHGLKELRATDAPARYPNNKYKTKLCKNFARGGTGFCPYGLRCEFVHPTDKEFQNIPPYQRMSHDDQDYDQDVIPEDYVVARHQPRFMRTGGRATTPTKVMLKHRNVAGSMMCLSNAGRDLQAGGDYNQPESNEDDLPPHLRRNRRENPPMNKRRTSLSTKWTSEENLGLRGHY
# * hit, by the source's call; ? = inconclusive; . = no result given; + = active, no number.
SMILES,Keap1 Nrf2 FP,BCLXL inh,C-LANA FP,E coli Lon inh,GLD-1 RNA inh,MEX-5 binding
Cc1ccc(C(=O)O)cc1N1C(=O)c2cccc3c([N+](=O)[O-])ccc(c23)C1=O,-2.6,81.7*,52.8,14.0,50.4*,-24.2
CC(=O)Nc1ccc(CN2C(=O)C(CCc3ccccc3)ON=C2c2cnccn2)cc1 (stereo not given),.,.,.,2.8,.,.
ONc1cccnc1-n1nc(C(F)(F)F)cc1C(F)(F)F,.,37.8*,.,.,22.1,-4.3
COCCN1C(=O)Cc2c1nc(N)c1c(N)nc(N3CCN(c4ccc(F)cc4)CC3)c(C#N)c21,-0.3,21.3,0.3,-10.7,-0.2,-0.4
COC(=O)CCC(=O)OC1(C)C(=O)C=C2C=C(c3ccsc3)OC=C2C1=O (stereo not given),0.7,20.6,1.8,-21.1,28.3,-41.2*
Oc1ccc(-c2cn3c(n2)SCC3)cc1O,-2.8,27.8,19.9,3.6,5.5,-39.8*
Cc1cc(C2C(C#N)=C(N)OC3=C2C(=O)CCC3)c(C)s1 (stereo not given),3.4,1.4,1.4,-3.3,-0.7,-3.5
CC(=O)c1cccc(CN2CCC(C(=O)Nc3ccc(-c4cccc(C)c4)cc3)CC2)c1,4.4,4.5,2.0,-9.6,5.7,-2.7
CCC1(c2ccccc2)NC(=O)N(CC(=O)NNC(=O)c2ccc(F)cc2)C1=O (stereo not given),-3.3,.,-0.4,1.7,.,.
N#CC1=C(N)Oc2cc(N)ccc2C1c1ccc(F)cc1F (stereo not given),-1.7,54.7*,0.7,-38.5,4.1,-1.2
COc1cc(C)c(CNc2ccc(OC)c(OC)c2)cc1C,.,35.5*,.,.,3.9,-8.0
COc1ccc(C(=O)N2CCn3c(C)ccc3C2C)cc1 (stereo not given),3.8,47.5*,7.7,-12.9,14.3,1.2
O=C(O)CCCN1C(=O)/C(=C\c2ccc(-c3nc4ccccc4s3)o2)SC1=S,-26.3,15.9,3.4,-4.7,-7.1,-55.6*
O=C(O)c1cccc(-n2cccc2C=C2C(=O)c3ccccc3C2=O)c1,-3.1,11.2,9.3,-1.2,-10.5,-22.2
Cc1ccccc1OCC(=O)OCC(=O)NC1CCCC1,.,.,.,1.1,.,.
C[C@@H]1CCCCO[C@@H](CN(C)Cc2ccc(Cl)c(Cl)c2)[C@@H](C)CN([C@H](C)CO)C(=O)c2cc(NC(=O)CCC(F)(F)F)ccc2O1,.,.,.,0.4,.,.
CCc1cc(C(=O)Nc2cc(S(=O)(=O)N3CCCCC3)ccc2N2CCN(C)CC2)sc1C,.,.,.,15.2,.,.
O=C(NCCCN1CCCC1=O)C(=O)NCC1OCCCN1S(=O)(=O)c1ccccc1 (stereo not given),.,.,.,-0.5,.,.
N#CCN(CC#N)C(=O)C1c2ccccc2Oc2ccccc21,2.2,+,0.8,12.3,+,0.6
CCOC(=O)c1ccc(CNC(=O)CSc2nnc(-c3ccncc3)o2)cc1,-0.3,7.1,0.4,-4.0,24.0,1.5
CC1(O)C(=O)C=C2C=C(C3CC3)OC=C2C1=O (stereo not given),.,21.3,.,.,23.3,-60.4*
CS(=O)(=O)c1ccc(Cl)c(NC(=O)COC(=O)c2ccc(F)cc2Cl)c1,1.4,0.0,71.5*,6.1,-1.4,1.1
COc1cc(C2C(C#N)=C(N)OC3=C2C(=O)CCC3)c([N+](=O)[O-])cc1OC (stereo not given),9.2,155.7*,59.0,49.8*,98.3*,-62.8*
CCCn1c(O)c(CN2CCCCC2)c(C)c(C#N)c1=O,5.1,23.5,14.6,5.5,22.6,-51.1*
O=[N+]([O-])c1ccc(C2=NN(c3ccccc3)C(c3ccco3)C2)cc1 (stereo not given),-8.6,.,-0.1,-193.2,.,2.5
SMILES,Keap1 Nrf2 FP,BCLXL inh,C-LANA FP,E coli Lon inh,GLD-1 RNA inh,MEX-5 binding
COC/C=C/C1=CC2=CC(=O)C(C)(OC(=O)c3cnc4ccccc4n3)C(=O)C2=CO1 (stereo not given),.,74.0*,.,.,58.4*,-41.6*
COc1ccc(CC(=O)N[C@@H](CCSC)C(=O)N2CCC3(CC2)NCCc2[nH]cnc23)cc1,-2.0,5.2,0.1,0.6,3.7,-0.4
CC(=O)Oc1oc(-c2ccccc2)nc1C=Nc1ccc(N(C)C)cc1,7.4,-9.1,-3.5,-9.8,-15.7,-33.0*
CC1C(=O)N(Cc2cn(Cc3ccco3)nn2)CCS(=O)(=O)N1Cc1ccc(-c2ccc(Cl)cc2)cc1 (stereo not given),.,.,.,-1.5,.,.
COc1cc(OC)cc(C(=O)NCCCCCCNC(=O)c2cc(OC)cc(OC)c2)c1,0.3,44.4*,1.9,5.2,24.2,.
Cc1ccc(N(C)S(=O)(=O)c2c(C)noc2/C=C/N(C)C)cc1,-5.0,-23.1,0.0,-29.6,-10.2,-30.1*
CC(Oc1cccc(Cl)c1)C(=O)Nc1cc(Cl)ccc1N1CCOCC1 (stereo not given),-0.8,-1.1,1.1,1.3,0.8,-1.0
COCCCNc1c2c3c(cccc3[nH]c1=O)C(=O)c1ccccc1-2,167.4*,116.9*,183.8*,-38.2,74.8*,.
O=C(O)c1ccc(CN2C(=O)c3cccc4c([N+](=O)[O-])ccc(c34)C2=O)cc1,0.2,.,0.8,43.6,.,-5.6
Cc1cc(Cl)ccc1OCC(=O)NNC(=O)c1cnccn1,-3.3,3.1,-0.1,10.2,6.4,-5.1
COc1ccc(CN2C(=O)Cc3c2nc(N)c2c(N)nc(N4CCOCC4)c(C#N)c32)cc1,-2.5,38.1*,-1.0,-14.9,12.5,-8.7
COC(=O)c1cccc(CC2(C)C(=O)Nc3cc(-c4ccccc4Cl)ccc32)c1 (stereo not given),.,.,.,-6.1,.,.
Nc1ccc(Br)c2c1C(=O)c1ccccc1C2=O,.,46.2*,.,.,16.2,-1.8
COc1cc(/C=N/Nc2nc3ccccc3s2)cc([N+](=O)[O-])c1O,-0.4,34.2*,2.0,9.6,-4.7,-3.3
CC1=CC(C)(C)Nc2ccc(OC(=O)CN3C(=O)c4ccccc4C3=O)cc21,-0.9,0.5,1.3,-2.3,2.9,-1.3
O=Cc1cc(N=Nc2ccc(S(=O)(=O)O)cc2)ccc1O,-4.4,-2.9,0.2,14.6,5.2,-13.5
Cn1c(=O)n(C)c2cc(NC(=O)Cc3ccccc3[N+](=O)[O-])ccc21,-1.2,3.0,-2.3,-6.8,4.0,0.8
COc1cc2c(cc1OC)CN(c1ccc3ccccc3n1)CC2,2.0,-5.3,-1.3,-3.0,-10.4,-2.7
CCN1CCc2nc3sc(C(=O)Nc4cccnc4Cl)c(N)c3cc2C1,-5.6,45.9*,2.0,-24.6,27.7,-8.7
N#CC1=C(N)C(C#N)(C#N)C(c2cccnc2)C2CCCC=C12 (stereo not given),.,84.2*,.,.,59.7*,-26.3*
CCNC(=O)C1(C)CCN(C(=O)c2c(F)ccc(C)c2F)C1 (stereo not given),.,.,.,-3.9,.,.

# Screening results deposited in PubChem by several laboratories.
